The whole screen tested about 16,000 compounds, of which about 5,700 (36%) were called active. Not shown: some 24% with an inconclusive outcome. Calls come from the whole dose curve; as a rule, active = well fitted curve in the direction sought with a large enough effect; inconclusive = small, poorly fitted or top-dose-only effect, or effect the other way; inactive = no such curve, though single readings can be large or run the other way. The list shows a part of the results.
Molecular target: Cytochrome P450 1A2 (Homo sapiens) (UniProt P05177)
Experiment: Cytochrome panel assay with activity outcomes
Conditions: recombinant CYP, pro-luciferin dealkylation, luminescence, p450-cyp1a2; series mostly up to 57.1 µM
% is set by controls: 0 for no effect and ±100 for the full control effect.

Chain of Cytochrome P450 1A2 (Homo sapiens) (P05177 whole entry, looked up): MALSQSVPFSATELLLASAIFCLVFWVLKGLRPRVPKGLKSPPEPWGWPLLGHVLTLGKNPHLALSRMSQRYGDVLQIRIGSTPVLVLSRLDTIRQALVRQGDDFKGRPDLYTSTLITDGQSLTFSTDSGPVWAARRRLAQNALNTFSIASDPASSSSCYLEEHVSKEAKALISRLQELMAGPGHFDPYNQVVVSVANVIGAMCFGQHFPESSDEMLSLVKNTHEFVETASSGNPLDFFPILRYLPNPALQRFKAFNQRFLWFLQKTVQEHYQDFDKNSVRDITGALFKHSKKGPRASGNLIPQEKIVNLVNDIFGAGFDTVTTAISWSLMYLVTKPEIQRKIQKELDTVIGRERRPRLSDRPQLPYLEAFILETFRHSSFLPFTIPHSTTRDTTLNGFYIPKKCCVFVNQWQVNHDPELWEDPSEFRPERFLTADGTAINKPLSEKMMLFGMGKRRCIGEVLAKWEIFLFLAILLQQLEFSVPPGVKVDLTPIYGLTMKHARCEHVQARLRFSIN

Compound	AC50	activity, negative = inhibition
Cc1ccc(C(C2C(=O)CC(C)(C)CC2=O)C2C(=O)CC(C)(C)CC2=O)s1	inactive	–
Cc1cccc(OC(=O)CN2C(=O)C3C4CCC(C4)C3C2=O)c1C (stereo unspecified)	12600 nM (active)	–
O=S(=O)(c1ccccc1)N1CCC[C@@]2(CCN(Cc3nccs3)C2)C1	15800 nM (active)	–
CCOC(=O)c1c(C)[nH]c(C(=O)OCC(=O)NC2CCS(=O)(=O)C2)c1C (stereo unspecified)	12600 nM (active)	–
Cc1cccc(C)c1NC(=O)CSc1nc(C)c(CC(=O)c2ccc(Br)cc2)c(C)c1C#N	inactive	–
COC(=O)[C@@]1(Cc2ccccc2)[C@H]2c3cc(C(=O)N4CCCC4)n(CC4CC4)c3C[C@H]2CN1C(=O)c1ccccc1	inactive	–
Cc1occc1C(=O)NNC(=O)c1ccc(F)cc1	inactive	–
O=S(=O)(O)CCCc1cccc2ccccc12	–	-16.7% [at 2.29 µM] (inactive)
COc1ccccc1-c1nccc(-n2ccnc2)n1	158 nM (active)	–
C/C(O)=C\c1nc2ccccc2oc1=O	inactive	–
COc1ccccc1-c1nnc(NC(C)=O)s1	1260 nM (active)	–
CCOc1ccc(-n2c(=O)[nH]cc(C(=O)N3CCCc4ccccc43)c2=O)cc1	inactive	–
CN(C)Cc1ccccc1-c1nc(NCc2cccs2)c2ccccc2n1	1000 nM (active)	–
C=CCN1CCc2cc(O)c(O)cc2[C@H](c2ccccc2)C1	inactive	–
CC(=O)Nc1ccc(S(=O)(=O)NC(CC(=O)NCCC2=CCCCC2)C(C)C)cc1 (stereo unspecified)	inactive	–
CN(CCc1ccccn1)Cc1ccc(Cl)cc1Cl	7080 nM (active)	–
O=C1C=CC(=Nc2cccc3c(N=C4C=CC(=O)O4)cccc23)O1	–	-14% [at 11.4 µM] (inactive)
COc1cccc(-c2ccc3ncnc(NC4CCNCC4)c3c2)c1	20000 nM (active)	–
COC(=O)c1ccccc1OCC(=O)N1CCN(c2ccc(OC)cc2)CC1	inactive	–
C[N+](C)(C)CCOC(N)=O	inactive	–
N[C@H](CCC(=O)NCS(=O)(=O)O)C(=O)O	inactive	–
CN(C)CCCNC(=O)c1cc2c3ccccc3n(C)c2s1	14100 nM (active)	–
O=C1C2CCCN2c2ccc(S(=O)(=O)N3CCOCC3)cc2N1Cc1cccc(C(F)(F)F)c1 (stereo unspecified)	inactive	–
O=C(c1cc(C(F)(F)F)cc(C(F)(F)F)c1)N1CCC2(CC1)CN(Cc1ccccc1)C2	inactive	–

Compound	AC50	activity, negative = inhibition
Cc1cccc(NC(=O)CSc2nc3ccccc3c3nc(CCc4c(C)n[nH]c4C)nn23)c1	inactive	–
CS(=O)(=O)Nc1cccc(-c2ccc3ncnc(Nc4ccc(F)cc4)c3c2)c1	794 nM (active)	–
CCCC(=O)Nc1nc(-c2ccc3c(c2)CCN3S(C)(=O)=O)cs1	inactive	–
c1csc(CNc2nc(-c3ccc4c(c3)OCO4)nc3ccccc23)c1	794 nM (active)	–
CCn1c(SCC(=O)N2CCOCC2)nc2oc3c(Cl)cc(Cl)cc3c(=O)c2c1=O	12600 nM (active)	–
Cc1ccc(NC(=O)c2cc(NC(=O)CCCC(=O)O)ccc2Cl)cc1Cl	inactive	–
Cc1ccc(OCC(=O)Nn2cnc3ccccc32)cc1	6310 nM (active)	–
CC(C)(C)c1ccc(OCC(=O)O)c(Cl)c1	–	-16.2% [at 11.4 µM] (inactive)
O=S(=O)(c1ccccc1S(=O)(=O)N1CCCCC1)N1CCCCC1	inactive	–
O=C(NCCCN1CCCCCC1)C1CC(=O)N(CCc2ccccc2)C1 (stereo unspecified)	inactive	–
c1ccc(Nc2ncncc2-c2ccc3c(c2)OCO3)cc1	316 nM (active)	–
Cc1cccn2c(=O)c(/C=N/O)c(N3CCCC3)nc12	891 nM (active)	–
COc1ccc2[nH]cc(CCNc3ncnc4ccc(-c5cccnc5)cc34)c2c1	79.4 nM (active)	–
CCCC[S@@](=N)(=O)CC[C@@H](N)C(=O)O	inactive	–
C/C=C\C(=O)N(CC)c1ccccc1C	inactive	–
COc1ccc(-c2nc3cnc(N(C)C)nc3n(Cc3cccs3)c2=O)cc1	1580 nM (active)	–
COC(=O)C1(C)C=C2C(=C(c3ccccc3)C(=O)C2C)CN1 (stereo unspecified)	15800 nM (active)	–
CCOC(=O)O[C@]1(C(=O)COC(=O)CC)CC[C@@H]2[C@@H]3CCC4=CC(=O)C=C[C@@]4(C)[C@H]3[C@H](O)C[C@]21C	inactive	–
Cc1ccc(Cl)cc1-n1c(=O)cc(N2CC(C)OC(C)C2)[nH]c1=O (stereo unspecified)	inactive	–
CCc1nc2c(c(SC)nn2-c2ccccc2)c(N)c1C(=O)OC	631 nM (active)	–
Cc1c(NC(=S)N/N=C/c2ccc(O)cc2)c(=O)n(-c2ccccc2)n1C	inactive	–
Cc1ccc(S(=O)(=O)Oc2cc(N)c3c(n2)CCC3)cc1	–	-19.4% [at 2.29 µM] (inactive)
CCN(c1ccccc1)S(=O)(=O)c1ccc(NC(=S)NC(=O)c2cccs2)cc1	inactive	–
COC(=O)c1c(-c2ccccc2)csc1NC(=O)CSc1ncnc2sc(C)c(C)c12	inactive	–

Compound	AC50	activity, negative = inhibition
CCCCOc1cc(C(=O)NCCN(CC)CC)c2ccccc2n1	5010 nM (active)	–
c1cncc(CNc2ncncc2-c2ccc3c(c2)OCO3)c1	398 nM (active)	–
O=C(/C=C/c1ccc2ccccc2c1)c1ccoc1	2240 nM (active)	–
C#C[C@H](N)CCC(=O)O	inactive	–
CC(C)CN(C)c1nc(N)c(C(=O)N=C(N)N)nc1Cl	794 nM (active)	–
COc1ccc(Oc2ncc3nc(-c4ccc(Cl)cc4)c(=O)n(C)c3n2)cc1	631 nM (active)	–
CCc1c(C)c2c(C)[nH]nc2oc1=O	5010 nM (active)	–
CNCCCC1c2ccccc2C=Cc2ccccc21	inactive	–
COC(=O)N1CCC2(CCN(Cc3nccs3)CC2)CC1	inactive	–
Cc1cccc(CNc2ncncc2-c2ccc3c(c2)OCO3)c1	126 nM (active)	–
O=C(O)[C@@H](O)[C@@H](O)[C@@H](O[C@H]1O[C@@H](CO)[C@@H](O)[C@@H](O)[C@@H]1O)[C@@H](O)CO	inactive	–
CCCCOC(=O)Nc1ccc(C)c(Cl)c1	4470 nM (active)	–
NCCS(=O)O	inactive	–
CC(C)CC(C(=O)NCC1CCCO1)N(C(=O)Cn1nnc(-c2ccc(F)cc2)n1)c1cccc(C(F)(F)F)c1 (stereo unspecified)	inactive	–
C=CCSc1nn2c(=O)c3ccccc3nc2s1	1000 nM (active)	–
CC(C)(C)C(=O)N(CCN(C(=O)C(C)(C)C)c1ccccc1)c1ccccc1	inactive	–
CC(c1ccc(Cl)cc1)n1c(-c2ccc3ccccc3n2)n[nH]c1=S (stereo unspecified)	11200 nM (active)	–
CCCSc1nc(SCC(=O)NCc2ccccc2)c2c3c(sc2n1)COC(C)(CC)C3 (stereo unspecified)	inactive	–
COCC(=O)N1CCC2(CC1)CCN(c1cccc(-c3ccccc3)c1)CC2	5010 nM (active)	–
NNC(=O)CCc1ccc2ccc3ccccc3c2c1	31.6 nM (active)	–
COc1cccc(/C=N/NC(=O)C(=O)NCc2cccnc2)c1	inactive	–
CN1CCN(c2cc(-c3ccccc3C(F)(F)F)ncn2)CC1	12600 nM (active)	–
Cc1ccc(CNC(=O)Cc2csc(Nc3nc(=S)[nH]c4ccccc34)n2)cc1	3160 nM (active)	–
C/C(=N\NC(=O)Cc1ccc(Cl)cc1)c1ccccn1	4470 nM (active)	–

Compound	AC50	activity, negative = inhibition
Cc1ccc(S(=O)(=O)/N=C(/Nc2c(C)n(C)n(-c3ccccc3)c2=O)c2ccc(Cl)cc2)cc1	inactive	–
CC1(C)C(=O)C(c2ccccc2)=C2CN3C(=O)N(CCc4ccccc4)C(=O)C3(Cc3ccc(C(F)(F)F)cc3)C=C21 (stereo unspecified)	inactive	–
CN(C)C=Nc1ccc2nn(-c3ccccc3)nc2c1	708 nM (active)	–
COc1cccc(C2C(C(=O)c3cc4ccccc4o3)=C(O)C(=O)N2c2cc(C)on2)c1OC (stereo unspecified)	inactive	–
CCc1ccc(NC(=O)CSc2nc3cc(C(=O)OC)ccc3c(=O)n2Cc2ccco2)cc1	inactive	–
CC1(C)O[C@H]2C[C@@H]3[C@H]4CCC5=CC(=O)CC[C@@]5(C)[C@]4(F)[C@@H](O)C[C@@]3(C)[C@@]2(C(=O)CCl)O1	inactive	–
CCOC(=O)Oc1c(OC)cc(C(=O)O[C@H]2C[C@H]3CN4CCc5c([nH]c6cc(OC)ccc56)[C@@H]4C[C@H]3[C@@H](C(=O)OC)[C@@H]2OC)cc1OC	inactive	–
COc1ccc2nccc(C(=O)O)c2c1	inactive	–
CC(C)NC(=O)N1CCCC2(CCN(C(=O)c3cccc(F)c3)CC2)C1	inactive	–
CCOC(=O)c1sc2nc3c(cc2c1N)COC(C(C)C)C3 (stereo unspecified)	inactive	–
O=C1CCC(c2ccccc2)(c2ccccc2)CC1	–	-13.3% [at 11.4 µM] (inactive)
O=C(Nc1ccccc1Cl)c1ccccc1Cl	1780 nM (active)	–
CN(C)c1ncnc2ccc(-c3cccnc3)cc12	200 nM (active)	–
Cc1ccc(COn2c(-c3ccc(Cl)cc3)nc3ccc([N+](=O)[O-])cc32)cc1	398 nM (active)	–
Cc1ccc(S(=O)(=O)N[C@H](CO)C(=O)O)cc1	–	-12% [at 11.4 µM] (inactive)
CCOc1ccccc1NC(=O)CN1CCC(NC(=O)c2ccccc2)CC1	inactive	–
C[C@H](C(=O)O)c1cccc(Oc2ccccc2)c1	inactive	–
C/C(C[n+]1ccccc1)=N\N=C(N)N	–	-9.68% [at 11.4 µM] (inactive)
C[C@@H](c1ccccc1)N1C(=O)[C@@H]2[C@H]3C(=CC[C@H]2C1=O)C(=O)[C@H]1O[C@H]1[C@H]3O	–	-2.35% [at 11.4 µM] (inactive)
Cc1nc2c(C)cccn2c1/C(O)=C1\C(=O)C(=O)N(CCN2CCOCC2)C1c1cccs1 (stereo unspecified)	inactive	–
CC1=C(C(=O)O)N2C(=O)[C@@H](NC(=O)[C@@H](N)C3=CCC=CC3)[C@@H]2SC1	inactive	–
CCc1nnc(NC(=O)C2Cc3ccccc3CN2S(=O)(=O)c2ccc(C)cc2)s1 (stereo unspecified)	inactive	–
NS(=O)(=O)c1ccc(NCc2ccccc2OCc2ccccc2F)cc1	14100 nM (active)	–
CCOC(=O)c1c(-c2ccccc2)nc2c(C)cccn12	708 nM (active)	–
